Each structure is given as a SMILES string. Among all 330,000 compounds or so, about 10,000 (3%) were called active. The sample holds actives, similar compounds and a random draw of the others, so the mix is not that of the screen. Values without a mark were called inactive.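 The calls were made as follows: active = inhibition of at least 50% at 8 µM in the primary screen; inactive = the rest.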

For this assay, the target named is Protein Mdm4 (Homo sapiens) + E3 ubiquitin-protein ligase Mdm2 (Homo sapiens) (UniProt O15151+Q00987). Briefly: disruptors of Mdm2/MdmX RING complex – cell-based, luminescence, split luciferase, SaOS-2, uHTS, primary screen (AID 485346). The note with it: SaOS-2 split-luciferase Mdm2/MdmX complementation, at 8 µM, hits give high values.
Chain of Protein Mdm4 (Homo sapiens) + E3 ubiquitin-protein ligase Mdm2 (Homo sapiens) (O15151 whole entry, looked up): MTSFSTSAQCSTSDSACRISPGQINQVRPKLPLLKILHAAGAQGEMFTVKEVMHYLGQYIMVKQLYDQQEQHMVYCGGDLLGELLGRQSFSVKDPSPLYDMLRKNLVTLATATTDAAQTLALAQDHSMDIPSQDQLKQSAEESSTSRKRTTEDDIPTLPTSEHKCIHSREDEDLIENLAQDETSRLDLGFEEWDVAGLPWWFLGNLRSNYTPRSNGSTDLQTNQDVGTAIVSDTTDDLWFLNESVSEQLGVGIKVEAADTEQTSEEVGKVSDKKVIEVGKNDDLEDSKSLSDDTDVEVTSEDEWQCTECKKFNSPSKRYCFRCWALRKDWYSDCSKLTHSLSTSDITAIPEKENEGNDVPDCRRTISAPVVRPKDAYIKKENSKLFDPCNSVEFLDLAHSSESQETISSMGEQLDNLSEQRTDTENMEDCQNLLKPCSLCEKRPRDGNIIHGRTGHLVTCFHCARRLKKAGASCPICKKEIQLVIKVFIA
Chain of Protein Mdm4 (Homo sapiens) + E3 ubiquitin-protein ligase Mdm2 (Homo sapiens) (Q00987 whole entry, looked up): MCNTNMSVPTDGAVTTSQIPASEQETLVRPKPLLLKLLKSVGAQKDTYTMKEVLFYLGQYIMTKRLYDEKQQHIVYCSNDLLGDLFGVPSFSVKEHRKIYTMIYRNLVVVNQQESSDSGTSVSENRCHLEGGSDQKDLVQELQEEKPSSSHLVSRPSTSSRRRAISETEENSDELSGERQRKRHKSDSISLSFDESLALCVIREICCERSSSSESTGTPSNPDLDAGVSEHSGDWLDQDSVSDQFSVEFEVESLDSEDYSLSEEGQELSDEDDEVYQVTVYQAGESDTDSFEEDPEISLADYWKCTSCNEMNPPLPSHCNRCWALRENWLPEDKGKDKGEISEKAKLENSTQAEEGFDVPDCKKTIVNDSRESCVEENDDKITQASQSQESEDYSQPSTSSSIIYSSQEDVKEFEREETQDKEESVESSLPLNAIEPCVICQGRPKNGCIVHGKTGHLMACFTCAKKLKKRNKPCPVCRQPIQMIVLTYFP
For `COc1ccc(-c2nc3c(s2)CCc2onc(-c4ccc(OC)cc4)c2-3)cc1`, the inhibition is 1.93%.

As for `CC1CC(=O)Nc2ccccc2N1C(=O)COc1ccc2cc(Br)ccc2c1` (centres undefined), the inhibition was 20%. As for `CCOC(=O)c1c(-c2ccc(C)cc2)csc1/N=C(\C)C1=C(O)c2ccccc2C1=O`, the figure is 63.4% (active). In the case of `Cn1nnnc1SCC(=O)Nc1sccc1C(N)=O`, the inhibition is 0.655%. For the molecule `CCC(NC(=O)c1cc(COc2ccc(F)c(F)c2)on1)c1ccncc1` (centres undefined), the inhibition was 5.8%. With `O=C(Nc1nc(-c2cccnc2)cs1)c1ccccc1F`, the inhibition is -52.4%.

Regarding `COc1ccc(CNC(=O)[C@H](Cc2c[nH]c3ccccc23)NC(C)=O)cc1OC`, the inhibition is 10.9%. As for `COc1ccc(NC(=O)[C@H](NC(=O)[C@@H]2Cc3ccccc3CN2)c2ccccc2)cc1`, the inhibition was -1.06%. Turning to `Cc1cccc(C(=O)OC(C)CN2CCN(C)CC2)c1` (centres undefined), the inhibition was 15.4%. For the molecule `CCn1c(/C=C/c2ccc([N+](=O)[O-])o2)nc2ccccc2c1=O`, the inhibition is 46.9%.

As to `COc1ccc(/C=C/c2c(-c3cccc(C)c3)oc3ccc(-c4ccc5c(c4)OCO5)cc23)cc1`, the inhibition was 6.97%. As for `CC1=CC(=C(C#N)c2nc3ccccc3s2)C=C(C)N1c1ccc(F)cc1F`, the inhibition was 12.5%.

As for `CCOc1ccc2nc(Cl)c(C3CC(c4ccccc4)=NN3C(=O)c3cccs3)cc2c1` (centres undefined), the inhibition was 95% (active).

As to `CCOC(=O)c1ccc(N2C(=O)CC(N(C)Cc3ccccc3)C2=O)cc1` (centres undefined), the inhibition was -7.46%. As for `COc1ccc2[nH]c(C(=O)N/N=C/c3cc(OC)c(OC)c(OC)c3)cc2c1`, the figure is 11.4%; as for `COc1cccc(NC(=O)COC(=O)c2ccc3ccccc3n2)c1`, -8.32%; as for `Cc1ncn2cc(-c3ccc(Cl)cc3Cl)[nH]c(=O)c12`, 7.48%. `COc1ccc(-c2sc3ccc(OC)cc3c2C#Cc2ccccn2)cc1`: the inhibition is 40.5%. As for `O=C(COC(=O)c1cnccn1)Nc1ccc(Cl)cc1C(F)(F)F`, the inhibition is -11.4%.

For the molecule `O=C(NC(Nc1nc2ccc([N+](=O)[O-])cc2s1)(C(F)(F)F)C(F)(F)F)c1ccccc1`, the inhibition was 99.3% (active). Consider `O=C(C[C@H]1C[C@H](C(=O)N2CCOCC2)[C@@]2(CCC3CCCC3)c3[nH]c4ccc(Cl)cc4c3CCN2C1=O)NCc1ccco1`, for which the inhibition is 49.9%. With `COc1cc(C(=O)OCc2cc(=O)n3ccsc3n2)ccc1OC(C)C`, the inhibition is -18.9%.

Take `CC(=O)/C(=N\Nc1ccc(Cl)cc1Cl)Sc1cccc2cccnc12`: the inhibition was 63.2% (active). Take `COC(=O)c1ccccc1NC(=O)C1(S(=O)(=O)c2ccc(Cl)cc2)CC1`: the inhibition is -0.27%. Consider `COc1cc2ccccc2cc1C(=O)N(CCN(C)C)c1nc2c(F)cccc2s1`, for which the inhibition is 19.4%. For `CCN(CC(=O)Nc1ccc(OC)cc1)C(=O)CSCc1ccc(C)cc1`, the inhibition is 20.5%.

Take `COc1ccccc1NC(=O)C1CCN(C(=O)c2ccc(C(C)(C)C)cc2)CC1`: the inhibition was 28.8%.

Turning to `CCOc1ccc(CN2CCN(Cc3c[nH]c4ccccc34)CC2)cc1`, the inhibition was 20.2%. The value for `CCCCN1C(=O)/C(=C/C=C2/C=Cc3ccccc3N2CC)SC1=S` was 64.7% (active); that for `CC1CN(C(=O)CCC(=O)NC2CCN(Cc3ccccc3)CC2)c2ccccc2O1` (centres undefined) was 22.7%; that for `COC(=O)c1ccc(C)c(NC(=O)Cn2c(C)csc2=O)c1` was 26.8%.

With `CC(=O)NCc1ccc(-c2csc(NC(=O)CCCc3nc4ccccc4c(=O)[nH]3)n2)cc1`, the inhibition is 6.81%.

As for `CCOc1cc(N2CCOCC2)c(OCC)cc1NC(=O)COc1cccc(Cl)c1`, the inhibition is -4.41%.

For the molecule `O=C(NCCCN1CCOCC1)c1cnn2c(-c3ccccc3)cc(-c3ccccc3)nc12`, the inhibition was 37.7%.

Turning to `COc1cc(OC)c(S(=O)(=O)Nc2ccccc2C(=O)O)cc1S(=O)(=O)Nc1ccccc1C(=O)O`, the inhibition is 13.2%. Take `Cc1ccc(-c2nc3ccccc3[nH]2)cc1NC(=O)c1sc2ccccc2c1Cl`: the inhibition is 99.3% (active).

`NC(N)=Nc1nc(-c2ccccc2)c2cc(Cl)ccc2n1`: the inhibition was 97.4% (active).

`CCN1CCN(c2nc(Nc3cc(OC)ccc3OC)nc(Nc3cc(OC)ccc3OC)n2)CC1`: the inhibition was 56.2% (active). Take `CCC1CO/C(=C(\C(=C(Cl)Cl)N2CCOCC2)[N+](=O)[O-])N1` (centres undefined): the inhibition was 4.94%.

With `Cc1cc(NC(=O)CSc2nc3cc(Cl)ccc3c(=O)n2Cc2ccco2)no1`, the inhibition was 40.1%. With `Cc1nonc1OCCn1nnnc1N`, the inhibition was 6.95%. As for `CCc1ccc(NC2Nc3cc(C)nn3S2)cc1` (centres undefined), the figure is -161%. For `C=CCNCCCCOc1ccccc1`, the inhibition was -9.48%. As for `COc1ccccc1N(CC(=O)N/N=C(\C)c1ccccc1O)S(=O)(=O)c1ccc(C)cc1`, the figure is 52.3% (active); as for `CN(C(=O)c1cccc(NC(=O)Cc2cccc([N+](=O)[O-])c2)c1)C1CCCCC1`, 18.4%; as for `COc1ccc(C(C)=O)cc1CSc1nc2nc(C)cc(C)n2n1`, -8.43%.

Turning to `CC(=O)c1ccc(Oc2cc(C)nc(-n3nc(C)cc3C)n2)cc1`, the inhibition was 59.2% (active).

On to `CCCOc1cccc(C(=O)Nc2nnn(CCC)n2)c1`, for which the inhibition was -17.9%. The value for `CC(C)Sc1nnc([C@H](Cc2ccccc2)NC(=O)OC(C)(C)C)o1` was 2.05%; that for `CNC(=O)NC(=O)C(OC(=O)c1cccc(S(=O)(=O)N2CCCCC2)c1)c1ccccc1` (centres undefined) was -21.4%; that for `CN1CCN(CCCNC(=O)c2ccc(/C=C3\Oc4ccccc4N(Cc4ccc(Cl)cc4)C3=O)cc2)CC1` was 99.3% (active). On to `O=C(N/N=C/c1cc2c(cc1Br)OCO2)C1COc2ccccc2O1` (centres undefined), for which the inhibition was 3.36%. For `COc1ccc(CCNC(=O)C2CCCN(S(=O)(=O)c3ccc(OC)cc3)C2)cc1` (centres undefined), the inhibition is 31.8%.

As for `CCOCCn1c(-c2ccccc2)nc2ccccc21`, the inhibition was 21.2%. Turning to `COc1ccc(CN2CN(C(C)C)CSC2=S)cc1`, the inhibition is 63.7% (active). As for `Cc1cc(C)n(-c2ccc(C(=O)O)cc2[N+](=O)[O-])n1`, the figure is -9.75%; as for `O=C(Cc1ccc(S(=O)(=O)N2CCOCC2)s1)NCCOc1ccccc1F`, 11.2%. In the case of `O=C(CNc1ccccc1N1CCCC1=O)Nc1cc(Cl)ccc1-n1cncn1`, the inhibition is 0.059%. The value for `COc1ccc(NC(=O)C(=O)NCC(=O)Nc2cccc(C(F)(F)F)c2)cc1` was 12.2%.

A word on the inhibition: it is the drop in the measured response relative to a control, in per cent.

For the origin of these results see PubChem BioAssay AID485346 (Sanford-Burnham Center for Chemical Genomics, 2010).
